About 2,600 (0.7%) of roughly 370,000 compounds were called active.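 How the source made its calls: active means inhibition above a per-plate cutoff, mean inhibition of test wells between control levels plus 3 SD (cut at about 38% in these data); inactive means the rest.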 What follows is part of a selection rich in actives, with near analogues and random picks from the rest.
What follows are compounds tested against COUP transcription factor 2 (Homo sapiens) (UniProt P24468) (assay: NR2F2 transcriptional activity inhibitors, primary screen, cell-based, luciferase reporter, HEK293T, luminescence (AID 686940;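 further: cells cotransfected with COUP-TFII expression vector driving the NGFI-A reporter; 0% = median of COUP-TF2 test wells and 100% = reporter-only cells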)). Settings: HEK293T NGFI-A luciferase reporter, at 8.6 µM, hits give high values.
Chain of COUP transcription factor 2 (Homo sapiens) (P24468 whole entry, looked up): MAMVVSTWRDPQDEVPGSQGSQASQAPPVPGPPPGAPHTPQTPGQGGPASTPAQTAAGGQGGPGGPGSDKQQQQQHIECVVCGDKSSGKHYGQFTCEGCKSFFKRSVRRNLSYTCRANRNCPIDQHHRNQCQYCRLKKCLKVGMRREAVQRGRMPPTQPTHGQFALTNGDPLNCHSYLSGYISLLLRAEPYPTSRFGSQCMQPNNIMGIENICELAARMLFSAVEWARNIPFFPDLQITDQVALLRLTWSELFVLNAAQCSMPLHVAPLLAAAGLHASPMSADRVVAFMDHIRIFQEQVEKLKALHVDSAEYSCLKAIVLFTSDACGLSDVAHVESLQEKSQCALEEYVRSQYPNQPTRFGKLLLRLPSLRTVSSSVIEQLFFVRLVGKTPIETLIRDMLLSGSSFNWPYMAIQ

| SMILES | inhibition |
| --- | --- |
| CCc1ccccc1NC(=O)c1cc(-c2ccc3c(c2)OCO3)on1 | -0.24% (inactive) |
| COc1ccc(C(=O)CSc2nnc(-c3cnccn3)n2-c2ccc(C)cc2)cc1 | 3.51% (inactive) |
| CCC(=O)Nc1ccc2c(c1)C(=O)N(C)[C@H]1CC[C@H](CC(=O)NCCOC)O[C@@H]1CO2 | 13.3% (inactive) |
| Clc1c(OCCCn2ccnc2)ccc2ccccc12 | -3.68% (inactive) |
| COc1cccc(-c2cc3nc(NCc4ccccc4OC)n(C)c(=O)c3s2)c1 | -9.04% (inactive) |
| COC(=O)c1ccc(C(=O)NC2CC(C)(C)Cc3c2cnn3-c2ccc(F)cc2)nc1 (stereo unspecified) | -4.63% (inactive) |
| N#CCC[C@H]1CC[C@]2(CCCN(Cc3ccc(Cl)cc3)C2)O1 | 1.96% (inactive) |
| CN(C(=O)CN1CCN(c2cc(-c3ccc(OCc4ccccc4)cc3)ncn2)CC1)c1ccccc1 | 60.6% (active) |
| O=C1Nc2ccccc2OC1CC(=O)N1CCCCCCC1 (stereo unspecified) | 18.8% (inactive) |
| O=S(=O)(c1ccccc1)N1CCC(c2nc3ccccc3o2)CC1 | -11.5% (inactive) |
| CC(=O)c1c(C)oc2ccc(NS(=O)(=O)c3ccccc3)cc12 | 21.9% (inactive) |
| CCn1ccnc1CN(C)C(=O)c1cc(COc2ccc(Cl)cc2OC)on1 | -30.8% (inactive) |
| Cc1cc(C(=O)NC2CCCc3c2cnn3-c2cccc(C)c2C)c(C)o1 (stereo unspecified) | 44.6% (active) |
| COC(=O)C1CN(CCc2ccccc2)CCS(=O)(=O)N1Cc1cccc(Cl)c1 (stereo unspecified) | -5.31% (inactive) |
| C=CCn1c(C)cc(C2=NNC(=NCC)SC2)c1C | 94.5% (active) |
| COC(=O)C1CN(CC(C)C)CCS(=O)(=O)N1Cc1ccc(F)cc1 (stereo unspecified) | 6.54% (inactive) |
| O=C(N1CCOCC1)N1CC[C@H]2[C@H](CCCN2Cc2ccc(F)cc2)C1 | 6.77% (inactive) |
| Cn1c(=O)c2c(nc(NCc3ccccc3)n2CC(N)=O)n(C)c1=O | 4.42% (inactive) |
| CCOC(=O)C1=C(c2ccc(OC)cc2)C(=O)c2ccccc2C1=O | 74.4% (active) |
| Cc1ccccc1CN1CCCCC(NC(=O)Nc2ccccc2F)C1=O (stereo unspecified) | 17.2% (inactive) |
| COc1ccc(-n2c(SCC(=O)Nc3ccc(C)c(Cl)c3)nc3ccccc3c2=O)cc1 | 2.13% (inactive) |

| SMILES | inhibition |
| --- | --- |
| CCCCn1c(SCC(=O)N2CCCC2=O)nc2cc(S(N)(=O)=O)ccc21 | -5.45% (inactive) |
| O=C(C1CCN(S(=O)(=O)c2cccs2)CC1)N1CCCCCC1 | -11.4% (inactive) |
| COC(=O)c1ccccc1NC(=O)CSc1n[nH]c(-c2ccncc2)n1 | 8.9% (inactive) |
| CC(C)(C)c1ccc(Oc2ccc(N)cc2)cc1 | 100% (active) |
| OCCN1CCN(c2ncnc3c2ncn3[C@H]2CN(Cc3ccco3)C[C@@H](CO)O2)CC1 | -8.87% (inactive) |
| O=C1C(=O)N(Cc2ccc(-c3ccsc3)cc2)c2ccc(OC(F)(F)F)cc21 | -43.7% (inactive) |
| CCOC(=O)c1csc(NC(=O)Nc2cccc(OC)c2)n1 | -7.28% (inactive) |
| COc1ccc(-c2cc(-c3nnc(SCc4ccc([N+](=O)[O-])cc4)n3N)[nH]n2)cc1 | 11.7% (inactive) |
| Cc1ccc(NC(=O)Cc2cccc(F)c2)c(S(=O)(=O)N2CCOCC2)c1 | -8.19% (inactive) |
| O=C(CCNC(=O)c1ccc(Cl)cc1)NC1CCCc2ccccc21 (stereo unspecified) | -32.6% (inactive) |
| COc1ccc(CCNC(=O)CSc2nc3c([nH]2)c(=O)n(C)c(=O)n3C)cc1 | -4.66% (inactive) |
| COc1cc(CC(=O)Nc2nc(-c3ccc(F)c(F)c3)cs2)cc(OC)c1OC | 64.1% (active) |
| CCn1c(NCCc2ccc(OC)c(OC)c2)nc2c1c(=O)n(C)c(=O)n2C | -1.49% (inactive) |
| C=CCOc1ccc(C(=O)Nc2ccccc2C(=O)N2CCCC2)cc1 | -20.6% (inactive) |
| N[C@@H](Cc1ccccc1)C(=O)N1CCC[C@@H]1C(=O)N1CCC2CCN(S(=O)(=O)c3ccccc3)CC21 (stereo partly specified) | 2.4% (inactive) |
| COc1ccccc1CNC(=O)c1ccc(Cl)c(S(=O)(=O)N2CCCC2)c1 | 0.19% (inactive) |
| COc1ccc(Cn2c(=O)sc3ccccc32)cc1OC | 48.4% (active) |
| CCC(c1ccc(NC(=O)OC(C)(C)C)cc1)c1cc(OC)cc(OC)c1 (stereo unspecified) | 20% (inactive) |
| CCCC[C@H]1C2CC(OC(=O)NCc3ccccc3)C(C2)[C@H]2CCCCN21 (stereo partly specified) | 2.27% (inactive) |
| O=C(NCc1ccc(Cl)cc1)C1CCCN(c2nc3ccccc3o2)C1 (stereo unspecified) | 18.9% (inactive) |
| CCCCn1c(SCc2ncc(-c3ccccc3)o2)nc2cc(S(N)(=O)=O)ccc21 | 47% (active) |

| SMILES | inhibition |
| --- | --- |
| N=C(N)SCc1cccc2ccccc12 | 38.5% (active) |
| CC1(C(=O)NS(=O)(=O)c2ccccc2)CCN1C(=O)Cc1ccc(-c2ccccc2)cc1 (stereo unspecified) | -9.63% (inactive) |
| Cc1cc(C)cc(NC(=O)N2CCC(N(C)CCC(C)C)CC2)c1 | 1.48% (inactive) |
| COC(=O)C12C=C3CC(c4ccccc4)=C3C(=O)N1Cc1[nH]c3ccccc3c1C2 (stereo unspecified) | 5.87% (inactive) |
| CCOC(=O)[C@]12CCCCC/C=C\1N(Cc1ccc(OC)cc1)C(=O)[C@H]2CC(=O)NCc1ccc(C)o1 | -9.71% (inactive) |
| COc1ccc(-n2c(SCC(=O)Nc3ccc4cn[nH]c4c3)nnc2-c2cccnc2)cc1 | 9.8% (inactive) |
| Cc1ccc(S(=O)(=O)N(C)CC(=O)N2CCc3ccccc32)cc1 | -12.3% (inactive) |
| COc1ccccc1-c1ccc([C@@H]2C[C@H]3[C@H](CON3C)CN2S(=O)(=O)c2cc(Cl)cc(Cl)c2)cc1 | 5.76% (inactive) |
| CCC[C@H]1C(=O)CC[C@@]23CCCN2C(=O)CCC[C@@H]13 | -13.2% (inactive) |
| C[C@H]1CCC/C=C/C(=O)c2c(O)cc(O)cc2CC(=O)O1 | 38.3% (active) |
| CN1C(=O)c2cc(NS(C)(=O)=O)ccc2OC[C@@H]2O[C@@H](CC(=O)NCc3ccc(-c4ccccc4)cc3)CC[C@H]21 | -21.8% (inactive) |
| Cc1nc(CNS(=O)(=O)c2cc([N+](=O)[O-])ccc2C)cs1 | -13.5% (inactive) |
| Clc1ncn(CCOc2ccccc2)c1Cl | 6.16% (inactive) |
| CC1(C)CC(N2CCN(C(c3ccccc3)c3ccccc3)CC2)=CC(=[N+]2CCCCC2)C1 | 85.2% (active) |
| C=C1C(C(C)C)N(C)C2=NC(c3ccccc3)CC(=O)N12 (stereo unspecified) | -5.15% (inactive) |
| COc1cccc(CNC(=O)CNS(=O)(=O)c2ccc3nc(C)sc3c2)c1OC | 14.5% (inactive) |
| O=C(c1cccc(C(F)(F)F)c1)N1CC[C@H]2[C@H](CCCN2Cc2cc(F)cc(F)c2)C1 | 2.53% (inactive) |
| Cc1cccc(NC(=O)C[C@H]2CC[C@H]3[C@@H](COc4ccc(NC(=O)Nc5ccccc5)cc4C(=O)N3C)O2)c1 | -4.77% (inactive) |
| C=C(C)C1CC23C(=O)C4(C(=O)c5ccccc5)C[C@@]5(C)CCC(CC2C1(C)C)(C4=O)C35OC (stereo partly specified) | -4.41% (inactive) |
| O=C(Nc1ccc(CN2CCOCC2)cc1)c1cc(Cl)ccc1Cl | 5.94% (inactive) |
| CCCCC(=O)N[C@@H]1CC[C@@]23CCCN2C(=O)CCC[C@H]3[C@H]1C | -2.57% (inactive) |

| SMILES | inhibition |
| --- | --- |
| COC(=O)C1CN(Cc2cn(Cc3ccc(F)cc3)nn2)CCS(=O)(=O)N1Cc1ccc(Cl)cc1 (stereo unspecified) | 7.03% (inactive) |
| CCc1c(C)nc(SCC(=O)NC2CCCC2)[nH]c1=O | 11.9% (inactive) |
| C=C(C)C#CC(Cc1ccccc1)N(CC1CC1)/C(N)=N/C(=O)OCc1ccccc1 (stereo unspecified) | 5.09% (inactive) |
| COc1cccc(CNc2nc(NCc3ccccc3OC)nc3ccsc23)c1 | 39.1% (active) |
| Cc1ccc(-n2c(SCC(=O)N3c4ccccc4Sc4ccccc43)nnc2-c2ccncc2)cc1 | 6.33% (inactive) |
| O=C1C=C(c2ccnc3cc(Cl)ccc23)C[C@@H](c2ccc3c(c2)OCO3)C1 | 56% (active) |
| Cc1ccc(-n2c(COc3ccccc3)nnc2SCC(=O)Nc2ccc3c(c2)OCCO3)cc1 | 9.88% (inactive) |
| CCOC(=O)C1(CCOc2ccccc2)CCN(Cc2cc(OC)cc(OC)c2)CC1 | 43.4% (active) |
| O=C(NCC1CCCO1)c1ccc(S(=O)(=O)Nc2ccc(F)cc2)cc1 (stereo unspecified) | -7.6% (inactive) |
| CCn1c(=O)c(=O)[nH]c2c(=O)oc3ccc(S(=O)(=O)Nc4ccc(OC)cc4)cc3c21 | 4.47% (inactive) |
| CC(C)CNc1cccc2c1S(=O)(=O)N(Cc1cn(Cc3ccccc3C(F)(F)F)nn1)Cc1ccccc1O2 | 3.92% (inactive) |
| CSc1nccc(NC(=O)c2ccc(C(C)(C)C)cc2)n1 | 64.5% (active) |
| C[C@H]1[C@H](NC(=O)c2cccc(N(C)C)c2)CC[C@@]23CCCN2C(=O)CCC[C@@H]13 | 4.37% (inactive) |
| COc1ccccc1CNCc1cccs1 | 9.93% (inactive) |
| Fc1ccc2[nH]c3c(N4CCSCC4)ncnc3c2c1 | 45.2% (active) |
| CN1CCN(Cc2nc3cc(NC(=O)COc4ccc([N+](=O)[O-])cc4)ccc3n2C)CC1 | 10.4% (inactive) |
| COC(=O)[C@]12C[C@H](CC(=O)NCc3ccccc3)C(=O)N(Cc3ccccc3)C1=C[C@H](COCc1ccccc1)O[C@@H]2C | 7.28% (inactive) |
| O=C(COc1ncnc2ccccc12)NC(=O)NCc1ccccc1 | 11.2% (inactive) |

— PubChem BioAssay AID686940 (The Scripps Research Institute Molecular Screening Center, 2013)
